{
  "source": "ChEMBL document CHEMBL3988442",
  "about": "“University of Dundee, Small-Polar-MMV Screening Library” (2021)",
  "note": "The campaign covered roughly 38,000 compounds. About 1,200 (3.2%) showed an effect of 50% or more. The median lay at about -58%. Only a selection was taken, and strong results are over-represented in it overall.",
  "data": [
    {"tested_on": "Plasmodium falciparum", "assay": "Calibr Malaria Delayed Death Assay SOP", "format": "functional, organism-based", "parameters": "scale not given: in the data most compounds retested in dose-response had high values", "settings": "concentration 4.99e-06 (unit not given; other assays of the set use mol/L)", "units": {"Percent Effect": "%"}, "values": [
      {"smiles": "O=C(c1cscn1)N1CCc2ncc(CN3CCOCC3)n2CC1", "Percent Effect": -41.39},
      {"smiles": "CN(C)Cc1ccccc1CN(C)c1ncnc2[nH]ccc12", "Percent Effect": 27.74},
      {"smiles": "Cc1cnn(CCNCc2nccn2CC(F)(F)F)c1", "Percent Effect": 12.08},
      {"smiles": "CN(Cc1ccccn1)C1CC2(CCN(Cc3ccccn3)CC2)C1.O=C(O)C(F)(F)F.O=C(O)C(F)(F)F", "Percent Effect": -38.28},
      {"smiles": "CC(C)Nc1nc2c(c(NC3CC3)n1)CCN(Cc1nccn1C)CC2.O=C(O)C(F)(F)F", "Percent Effect": 75.38},
      {"smiles": "O=C(c1ccccc1)N1CC[C@H]2C[C@H](c3nccs3)O[C@@H]2C1", "Percent Effect": -4.41},
      {"smiles": "Cc1cccc(CCC(=O)Nc2ccnn2C2CCS(=O)(=O)C2)c1", "note": "(stereo not drawn)", "Percent Effect": -75.57},
      {"smiles": "CCOCC(=O)Nc1cccnc1-n1ccnc1C", "Percent Effect": -153.7},
      {"smiles": "Cn1ccnc1CN1CCC(Cn2cc(-c3ccncc3)nn2)CC1", "Percent Effect": -74.11},
      {"smiles": "CCN1CCC(CNS(=O)(=O)N2CCc3ccccc3C2)C1", "note": "(stereo not drawn)", "Percent Effect": 54.33},
      {"smiles": "COc1ccccc1C1(CNc2nnc(C)c(C)c2C#N)CCCC1", "Percent Effect": 56.81},
      {"smiles": "Cn1nc(CN2CCCCC2)c2c1CN(C(=O)c1ccoc1)C2", "Percent Effect": 14.54},
      {"smiles": "CC(=O)N(Cc1noc(C)n1)C1CCN(CC2CCCC2)C1", "note": "(stereo not drawn)", "Percent Effect": -72.7},
      {"smiles": "CCOc1ncccc1CNC(=O)c1cc(C)on1", "Percent Effect": -34.12},
      {"smiles": "CC(NC(=O)c1cccs1)(C(N)=O)c1cccc(C(F)(F)F)c1", "note": "(stereo not drawn)", "Percent Effect": -110.1},
      {"smiles": "COC(=O)NCC(=O)N1CCCC1c1nc(-c2ccccc2F)c[nH]1", "note": "(stereo not drawn)", "Percent Effect": -22.14},
      {"smiles": "OCCN1CCN(Cc2coc(-c3cccc(F)c3)n2)CC1", "Percent Effect": -200.4},
      {"smiles": "CCc1ccccc1OCCN1C[C@@H](NS(C)(=O)=O)[C@H](C(C)C)C1", "Percent Effect": 45.03},
      {"smiles": "CCN(CC)C(=O)C1CCCN(CC(=O)Nc2c(C)nn(CC)c2C)C1", "note": "(stereo not drawn)", "Percent Effect": -43.93},
      {"smiles": "Cc1cc(C)c2nc(C)cc(C(=O)NC(C)c3nnn[nH]3)c2c1", "note": "(stereo not drawn)", "Percent Effect": -3.579},
      {"smiles": "Cc1nc(C)c(CNCC2CCCn3ccnc32)s1", "note": "(stereo not drawn)", "Percent Effect": -88.04},
      {"smiles": "NC1(C(=O)NCC2CCCN(Cc3ccccc3F)C2)CCCC1", "note": "(stereo not drawn)", "Percent Effect": 85.42},
      {"smiles": "CN1CCNC(=O)C12CCN(Cc1ccco1)CC2.O=C(O)C(F)(F)F.O=C(O)C(F)(F)F", "Percent Effect": -34.77},
      {"smiles": "O=C(Cn1ccc2cc(Br)ccc21)NC[C@@H]1CCCN2CCCC[C@H]12", "Percent Effect": -18.45},
      {"smiles": "CC(=O)Nc1ccc2nc(CN(C)Cc3noc(C)n3)ccc2c1", "Percent Effect": -81.21},
      {"smiles": "Cc1ccc(CN2CCC3(CCN(S(=O)(=O)c4ccccc4)C3)C2)o1", "note": "(stereo not drawn)", "Percent Effect": 79.54},
      {"smiles": "COCCCN1CCC(NC2CSCCc3ccccc32)CC1", "note": "(stereo not drawn)", "Percent Effect": -4.969},
      {"smiles": "Fc1ccc(CNCc2cc(Br)c3c(c2)OCO3)cc1", "Percent Effect": -20.04}
    ]}
  ]
}
